VP16 counter: counter-screen for ROR gamma inhibitors: Gal4-VP16 reporter. Drosophila S2 Gal4-VP16 UAS-luciferase, luminescence, 20 h. Potency, µM (titrated, usually from 53.6 µM), inactives show at the top dose activity, negative = inhibition, most hits filed as inhibitors. 310,000 compounds, 3.5% hits;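 further: Gal4-VP16 expression switched on by copper sulfate through the metallothionein promoter; potency means the concentration at half of the fitted maximal effect; on the % scale 0 is the no-effect control and ±100 the full control effect; nearly all actives have a fitted effect of over 50% in size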
SW480 rereplic: DNA re-replication induction in SW480 cells. SW480 DNA re-replication, Hoechst DNA content imaging, 48 h. Potency, µM (highest dose often 46.1 µM), for inactives: at the highest dose re-replication activation, hits mostly activators. 340,000 compounds, 1.8% hits; further: potency means the concentration at half of the fitted maximal effect; % of control where 0% means no effect; nearly all actives have a fitted effect of over 55% in size
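250 cells/well; 23 nL cpd via pin tool; 48 hr, 37 C, 5% CO2; Hoechst 40 min; imager read of total nuclear intensity, ex 405/em 500-530 nm.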
RORg inh: ROR gamma (mouse) transcription inhibition; P51450; Drosophila S2 Gal4-RORgamma UAS-luciferase reporter, 20 h; Potency, µM (titrated, usually from 53.6 µM), inactives show at the top dose activity change, negative = inhibition, usual class: inhibitors; 310,000 compounds, 5.4% hits; further: potency means the concentration at half of the fitted maximal effect; on the % scale 0 is the no-effect control and ±100 the full control effect; nearly all actives have a fitted effect of over 60% in size
Target sequence (P51450 whole entry, looked up, the tested form may be a part): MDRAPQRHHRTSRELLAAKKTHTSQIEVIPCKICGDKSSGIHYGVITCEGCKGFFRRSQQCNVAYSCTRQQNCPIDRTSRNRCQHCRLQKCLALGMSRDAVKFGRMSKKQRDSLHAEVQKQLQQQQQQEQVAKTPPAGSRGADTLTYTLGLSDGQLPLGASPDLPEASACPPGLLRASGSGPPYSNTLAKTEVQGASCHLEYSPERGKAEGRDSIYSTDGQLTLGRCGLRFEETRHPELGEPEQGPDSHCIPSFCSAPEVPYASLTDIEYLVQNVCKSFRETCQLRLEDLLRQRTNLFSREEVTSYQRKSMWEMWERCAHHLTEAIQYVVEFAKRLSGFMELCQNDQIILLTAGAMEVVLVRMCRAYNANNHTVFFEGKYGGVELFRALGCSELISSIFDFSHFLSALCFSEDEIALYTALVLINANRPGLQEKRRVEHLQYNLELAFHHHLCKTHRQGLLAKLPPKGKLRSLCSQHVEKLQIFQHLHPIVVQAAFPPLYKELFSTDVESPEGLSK
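Compounds are pin-transferred onto Drosophila Schneider cells expressing a copper-inducible Gal4–ROR gamma transactivation domain fusion. After 1 hr, copper sulfate is added to 700 uM final; luciferase is read 20 hr later.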
IL-1B inflam inh: inhibitors of inflammasome signaling (IL-1 beta secretion) | THP-1 LPS/ATP IL-1B secretion, AlphaLISA, 16 h; hits give low values | activity change, % at 57.5 µM | 360,000 compounds, 4.7% hits | AID 743279; in the data active means activity change below about -50%; inconclusive means mostly about -30% to -49%; further: on the % scale 0 is the no-effect control and ±100 the full control effect
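THP-1 cells pretreated 1 hr with compounds (up to 57.5 uM final), then stimulated with LPS (250 ng/mL final) plus ATP (1.25 mM final); secreted IL-1B measured by AlphaLISA after 16 hr, decreased signal indicating inhibition.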
MCF10A rereplic: induces DNA re-replication in MCF 10a normal breast cells. MCF 10A DNA re-replication, Hoechst nuclear intensity, 48 h. Potency, µM (series often up to 46.1 µM), for the others: at the highest dose activity, positive = re-replication, actives largely listed as activators. 350,000 compounds, 2.9% hits; further: potency means the concentration at half of the fitted maximal effect; % of control where 0% means no effect; nearly all actives have a fitted effect of over 50% in size
* marks the source's active call; other numbers are inactive results; i = inactive; ? = inconclusive; . = no result given; [ ] = remark or other dose. Only some compounds are listed: those with a hit (about 11% of all), similar ones and a draw of the others. Unless noted, the call rests on the fitted dose curve; in most records, active means well fitted curve in the direction sought with a large enough effect; inconclusive means small, poorly fitted or top-dose-only effect, or another doubt; inactive means no such curve, though single readings can be large; an effect the other way counts as inactive or inconclusive.

SMILES	VP16 counter	SW480 rereplic	RORg inh	IL-1B inflam inh	MCF10A rereplic
COc1ccc(C(=O)c2c(C(F)(F)F)oc3c2C(=O)c2ccccc2C3=O)cc1OC	?	0.73µM*	39%	?	?
Cc1nn(-c2ccccn2)c2nc(-c3cccs3)cc(C(=O)NCc3ccco3)c12	?	-6%[9.22 µM]	14µM*	0	?
CCOc1ccccc1NC(=O)/C(C#N)=C/c1cccnc1	13%	-2%	20%	69	2%
Cc1cccc(-n2c(C)nc3cc(C(=O)NCCN4CCOCC4)ccc32)c1	.	.	.	-16	.
O=C(O)CCNC(=S)Nc1cccc(F)c1	0%	-5%	-7%	25	-1%
Cc1ccc(S(=O)(=O)CNC(=S)c2cccc(C)c2)cc1	?	-3%	13µM*	-3	-27%
N/C(=N\NC(=O)c1ccc(F)cc1)c1cc2ccccc2oc1=O	?	1%	3.5µM*	42	-3%
Cc1nnc(NC(=O)c2ccc(S(=O)(=O)N3CC(C)OC(C)C3)cc2)o1 (centres undefined)	4µM*	1%	4.5µM*	6	13%
O=c1ccc2ccccc2[nH]1	13µM*	.	6.3µM*	.	.
COc1cccc(NC(=O)CN(C)C(=O)CC(NC(=O)c2ccccc2Cl)c2ccccc2)c1 (centres undefined)	.	-22%	.	-4	1%
CCc1c(C)nc(Nc2nc(C)c3ccc(OC)cc3n2)[nH]c1=O	-12%	0%	3%	-76*	3%
O=C(CCl)NC1CCCc2ccccc21 (centres undefined)	-5%	8%	-11%	-98*	3%
CCCN=C(N)/C(C(=O)OCC)=C(\O)c1ccc(OC)cc1	1%	-3%	25%	-9	2%
CN1c2ccc(Cl)cc2C(=O)NC1c1ccc([N+](=O)[O-])s1 (centres undefined)	?	42%	-5%	-6	12µM*
N#C/C(=C(/O)CCl)c1nc2c(s1)CCc1ccccc1-2	-26%	?	-36%	-95*	13µM*
COC(=O)C1=C(C)N(Cc2ccccc2)C(=NCCc2c[nH]c3ccccc23)N[C@H]1c1cccc(F)c1	.	6%	.	-50*	?
O=C(Nc1cccc(-c2csc(Nc3ccccc3)n2)c1)c1cc([N+](=O)[O-])cc(C(F)(F)F)c1	1%	20%	?	-22	-6%
CC(C)C(C)(C#N)NC(=O)CSc1nc2scc(-c3ccco3)c2c(=O)n1-c1ccccc1 (centres undefined)	6%	-17%	12%	-27	8%
COc1ccc(OC)c(NC(=O)CC2C(=O)NCCN2C(=O)Nc2cccc(Cl)c2)c1 (centres undefined)	13%	-3%	2%	-66*	5%
Cc1ccc(-c2cnc(-c3ccncc3)o2)cc1	?	-1%	38%	0	-1%
COCCN1C(=O)CSCC1(C)C(=O)Nc1ccc2c(c1)OCCO2 (centres undefined)	.	.	.	22	.
CC(C)(C)NC(=O)c1ccc2c(c1)N(CC(=O)N1CCCC1)C(=O)C(C)(C)O2	16%	10%	0.63µM*	-8	?
O=[N+]([O-])c1ccc(-c2ccc(/C=N/Nc3nc(N4CCCC4)nc(N4CCCC4)n3)o2)cc1	-10%	?	?	41	?
CN(C)c1ccc(-c2ccnc3c2CC(C)(C(=O)NCCc2ccccc2)O3)cc1 (centres undefined)	.	.	.	-18	.
O=C(Cn1cnc2c(nnn2Cc2ccccc2F)c1=O)N1CCN(c2ccccc2)CC1	3%	-8%	?	-14	-2%
SMILES	VP16 counter	SW480 rereplic	RORg inh	IL-1B inflam inh	MCF10A rereplic
COc1cc(/C=N/NS(=O)(=O)c2ccccc2)ccc1OS(=O)(=O)c1ccc(C)cc1	-3%	-5%	-7%	-4	-7%
COc1ccc(-c2ccc(/C=C3/C(=N)N4C=CSC4=NC3=O)o2)c([N+](=O)[O-])c1	3.5µM*	-1%	2.5µM*	6	16%
S=C(Nc1ccc2snnc2c1)N1CCN(c2ccccn2)CC1	5%	-1%[9.22 µM]	-20%	3	-1%
Oc1ccccc1-c1nc(/C=C/c2ccccc2)nn1-c1ccccc1	-18%	12%	-6%	?	?
COc1ccccc1-c1csc(C(C)(O)c2cccc(F)c2)n1 (centres undefined)	.	.	.	27	.
COc1ccc(C(=O)O/N=C(\N)c2cccc(C)c2)cc1OC	?	25%	1µM*	?	1%
COc1ccc(-c2ccc3c(c2)S(=O)(=O)c2cccc(C(=O)N4CCN(c5ccccn5)CC4)c2C3=O)cc1OC	.	.	.	10	.
Cc1ccc(N2CCN(C(=O)C3CCC(=O)N(Cc4ccc(Cl)cc4)C3)CC2)c(C)c1 (centres undefined)	-29%	?	?	-14	14%
CCOc1ccc(NC(=O)NNC(=O)c2cc3ccccc3cc2O)cc1	-9%	13%	3%	6	-2%
O=C(Cc1cccs1)Nc1ccc(-c2nc3ccccc3[nH]2)cc1	?	-11%	-19%	-53*	2%
CCn1ccnc1CN(C)Cc1cn(-c2cccc(C)c2)nc1-c1cccc(F)c1	16µM*	?	1.6µM*	-62*	5.8µM*
O=C(c1cc(-c2cccs2)nc2ccccc12)N1CCN(c2ccccc2O)CC1	-14%	?	?	-67*	?
Nc1c(-c2ccc(C(F)(F)F)cc2)nc2ncccn12	.	.	.	5	.
Cc1cccc(NCc2ccccc2O)c1C	-10%	-10%	17%	1	0%
CCOc1ccccc1Nc1nc(-c2sc(NC(=O)c3ccc([N+](=O)[O-])cc3)nc2C)cs1	?	.	6.3µM*	.	.
O=S(=O)([O-])C(c1ccccc1)[n+]1ccccc1 (centres undefined)	.	3%	.	19	-3%
Cc1c(Cl)cccc1NC(=S)/C(=C(\[O-])c1ccc(Cl)s1)[n+]1ccccc1	5.6µM*	14%	?	-70*	.
CC(OC(=O)c1ccc2c(c1)OCCO2)C(=O)NC1CCCCC1C (centres undefined)	.	-354%	.	45	0%
CCCC(O)(CCC)C(=O)NN(C(=O)CCl)c1ccccc1	-20%	?	?	?	15µM*
CC(C)(C)OC(=O)NCCCC[C@H](NC(=O)c1nc[nH]c1C(=O)N[C@@H](CCCCNC(=O)OC(C)(C)C)C(=O)OC(C)(C)C)C(=O)OC(C)(C)C	-9%	?	?	-24	?
COc1ccc(CN2C(=O)C(CC(=O)NCc3cccs3)CC(C(=O)N3CCOCC3)=C2C)cc1 (centres undefined)	.	.	.	-17	.
O=C(Cn1ncc(Cl)c(Cl)c1=O)NC1CCCCC1	.	1.3µM*	.	-100*	1.3µM*
S=C(Cc1ccccc1)NCCc1ccccc1	.	-3%	.	30	18%
CC[C@]12c3[nH]c4ccccc4c3CCN1C(=O)C(CC(=O)NCc1cccc(C(F)(F)F)c1)C[C@@H]2C(=O)N1CCN(C(=O)c2ccco2)CC1 (some centres undefined)	.	24%	.	-52*	12%
CCOC(=O)C1CCN(S(=O)(=O)c2ccc(OCC(=O)OC)cc2)CC1	-5%	2%	-24%	-53*	-8%
O=C(CNS(=O)(=O)c1ccc(Br)s1)NCc1ccccc1	-2%	2.8µM*	39%	-3	?
O=C(Nc1ccc([N+](=O)[O-])cc1)c1nc[nH]c1C(=O)NC1CCCCC1	3.5µM*	1%	1.6µM*	-10	11%
